For 7 compounds, Percent Effect results are on record in ChEMBL document CHEMBL3988442, “University of Dundee, Small-Polar-MMV Screening Library” (2021).

For some of these results: Measured potencies and affinities stand elsewhere.

Holding throughout (set-up): scale not given: direction of the effect not stated beside the values
Experiment [1] deals with Protein translocase subunit SecA (Escherichia coli (strain K12)) (UniProt P10408). The experiment in a line: Assay to Identify E. coli SecA ATPase Inhibitors. It is filed as functional. As to conditions: 30 µM.
Chain of Protein translocase subunit SecA (Escherichia coli (strain K12)) (P10408 whole entry): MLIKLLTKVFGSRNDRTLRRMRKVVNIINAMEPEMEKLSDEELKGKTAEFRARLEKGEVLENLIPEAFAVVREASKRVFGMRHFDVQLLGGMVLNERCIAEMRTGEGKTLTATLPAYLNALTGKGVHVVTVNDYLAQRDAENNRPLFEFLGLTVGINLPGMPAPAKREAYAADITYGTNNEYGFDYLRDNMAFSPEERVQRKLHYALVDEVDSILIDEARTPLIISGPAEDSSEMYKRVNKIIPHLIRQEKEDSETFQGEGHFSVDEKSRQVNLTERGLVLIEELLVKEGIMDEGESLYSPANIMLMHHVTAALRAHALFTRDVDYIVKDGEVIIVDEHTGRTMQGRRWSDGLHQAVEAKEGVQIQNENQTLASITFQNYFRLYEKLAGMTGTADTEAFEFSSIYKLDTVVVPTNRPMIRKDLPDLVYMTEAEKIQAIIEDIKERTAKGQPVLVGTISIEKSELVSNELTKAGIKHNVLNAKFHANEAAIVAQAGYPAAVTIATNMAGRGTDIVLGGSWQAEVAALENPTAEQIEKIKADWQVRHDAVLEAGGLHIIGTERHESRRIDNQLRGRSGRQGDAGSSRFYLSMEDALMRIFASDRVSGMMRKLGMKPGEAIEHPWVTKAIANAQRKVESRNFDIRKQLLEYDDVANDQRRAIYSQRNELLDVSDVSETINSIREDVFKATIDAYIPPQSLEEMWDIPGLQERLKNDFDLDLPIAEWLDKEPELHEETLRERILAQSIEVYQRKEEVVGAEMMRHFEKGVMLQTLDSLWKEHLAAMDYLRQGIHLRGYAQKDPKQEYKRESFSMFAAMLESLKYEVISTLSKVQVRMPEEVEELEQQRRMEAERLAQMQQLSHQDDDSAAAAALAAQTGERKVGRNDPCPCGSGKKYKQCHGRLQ
In experiment [2] the target is T1, Ubiquitin-activating enzyme e1, putative (Leishmania donovani (strain BPK282A1)) (UniProt E9BSI1).
T1 sequence (whole entry): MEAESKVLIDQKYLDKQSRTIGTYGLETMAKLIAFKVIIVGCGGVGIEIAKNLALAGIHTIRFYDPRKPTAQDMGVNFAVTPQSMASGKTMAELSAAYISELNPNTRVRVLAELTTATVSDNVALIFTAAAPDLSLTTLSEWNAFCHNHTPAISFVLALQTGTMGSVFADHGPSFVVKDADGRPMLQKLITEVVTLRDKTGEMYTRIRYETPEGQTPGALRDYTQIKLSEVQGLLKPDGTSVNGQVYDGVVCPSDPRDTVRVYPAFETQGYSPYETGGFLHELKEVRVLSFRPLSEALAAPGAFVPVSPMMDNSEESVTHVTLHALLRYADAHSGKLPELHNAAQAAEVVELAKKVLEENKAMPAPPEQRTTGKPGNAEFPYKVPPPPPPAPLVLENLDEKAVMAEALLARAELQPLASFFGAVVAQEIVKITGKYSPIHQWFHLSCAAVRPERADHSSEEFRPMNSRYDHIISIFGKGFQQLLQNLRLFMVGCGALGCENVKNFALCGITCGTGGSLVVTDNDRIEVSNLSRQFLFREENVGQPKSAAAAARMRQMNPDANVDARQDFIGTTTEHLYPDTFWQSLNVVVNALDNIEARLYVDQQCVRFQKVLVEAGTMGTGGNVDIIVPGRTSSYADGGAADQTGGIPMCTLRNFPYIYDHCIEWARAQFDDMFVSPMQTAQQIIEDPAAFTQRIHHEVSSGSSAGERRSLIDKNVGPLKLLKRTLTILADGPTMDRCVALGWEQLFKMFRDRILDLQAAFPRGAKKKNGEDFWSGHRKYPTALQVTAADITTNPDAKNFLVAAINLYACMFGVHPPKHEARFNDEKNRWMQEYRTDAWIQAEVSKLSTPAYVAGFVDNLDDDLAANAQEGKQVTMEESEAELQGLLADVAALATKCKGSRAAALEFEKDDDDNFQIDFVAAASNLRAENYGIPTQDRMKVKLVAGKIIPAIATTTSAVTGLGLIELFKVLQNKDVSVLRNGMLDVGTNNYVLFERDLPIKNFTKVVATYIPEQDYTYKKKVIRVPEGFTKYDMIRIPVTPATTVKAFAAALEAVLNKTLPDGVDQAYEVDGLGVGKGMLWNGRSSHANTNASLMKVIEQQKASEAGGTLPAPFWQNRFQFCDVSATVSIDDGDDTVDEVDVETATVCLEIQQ
The experiment in a line: Leishmania donovani Ubiquitin Activating Enzyme (LdE1). It is filed as functional. Particulars: 30 µM.

The target in experiment [3] is Sialic acid-binding Ig-like lectin 9 (Homo sapiens) (UniProt Q9Y336). The experiment in a line: Hs-Siglec9 ALPHAscreen SOP 20170721. As to conditions: 10 µM.
Chain of Sialic acid-binding Ig-like lectin 9 (Homo sapiens) (Q9Y336 whole entry): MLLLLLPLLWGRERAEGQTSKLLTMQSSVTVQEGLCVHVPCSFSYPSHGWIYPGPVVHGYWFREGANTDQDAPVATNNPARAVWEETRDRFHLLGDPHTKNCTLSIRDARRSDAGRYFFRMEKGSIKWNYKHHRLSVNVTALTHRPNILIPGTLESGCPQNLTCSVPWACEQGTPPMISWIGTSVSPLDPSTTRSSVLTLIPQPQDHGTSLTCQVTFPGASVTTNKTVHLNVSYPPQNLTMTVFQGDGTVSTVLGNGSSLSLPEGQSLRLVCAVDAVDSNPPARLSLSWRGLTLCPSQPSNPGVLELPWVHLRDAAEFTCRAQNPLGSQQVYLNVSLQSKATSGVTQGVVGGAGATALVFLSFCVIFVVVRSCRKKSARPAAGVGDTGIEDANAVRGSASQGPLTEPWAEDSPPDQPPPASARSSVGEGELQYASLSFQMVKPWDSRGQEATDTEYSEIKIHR
The next experiment deals with Trypanosoma cruzi. The experiment in a line: Trypanosoma cruzi phosphomannomutase and mannose-1-phosphate guanylyltransferase assay. The format is functional. Particulars: 10 µM.
Experiment [4] has as its target T2, Arginase-2, mitochondrial (Homo sapiens) (UniProt P78540).
T2 sequence (whole entry): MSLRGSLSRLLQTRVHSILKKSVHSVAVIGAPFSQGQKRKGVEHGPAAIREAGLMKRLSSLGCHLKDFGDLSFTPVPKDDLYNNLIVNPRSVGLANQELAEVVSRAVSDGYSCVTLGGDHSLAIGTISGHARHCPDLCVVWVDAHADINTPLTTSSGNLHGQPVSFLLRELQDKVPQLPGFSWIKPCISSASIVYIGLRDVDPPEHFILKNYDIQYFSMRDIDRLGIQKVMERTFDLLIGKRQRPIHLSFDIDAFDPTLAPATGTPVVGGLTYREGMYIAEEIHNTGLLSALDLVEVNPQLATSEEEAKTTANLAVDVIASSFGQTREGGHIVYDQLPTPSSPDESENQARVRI
The experiment in a line: in vitro enzyme assay to detect the production of urea directly proportional to the activity of Arginase II. Further: in the data most compounds retested in dose-response had high values. It is filed as functional. Particulars: 33.3 µM.

For experiment [5], the target named is T3, Proteasome subunit beta (Trypanosoma cruzi) (UniProt O96673).
T3 sequence (whole entry): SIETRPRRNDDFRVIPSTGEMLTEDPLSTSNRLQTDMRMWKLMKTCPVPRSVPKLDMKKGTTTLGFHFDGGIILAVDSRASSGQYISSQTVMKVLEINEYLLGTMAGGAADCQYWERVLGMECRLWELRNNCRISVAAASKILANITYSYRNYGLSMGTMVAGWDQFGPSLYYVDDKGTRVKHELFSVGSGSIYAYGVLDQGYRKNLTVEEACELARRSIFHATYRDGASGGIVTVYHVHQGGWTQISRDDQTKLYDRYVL
The experiment in a line: Trypanosoma cruzi proteasome chymotrypsin-like activity (TcProtChymo) assay. Further: in the data most compounds retested in dose-response had high values. As to conditions: 9.37 µM. The format is functional.

A further experiment is filed under the species Homo sapiens. The experiment in a line: To identify inhibition of the IFN signalling (Jak-Stat) pathway via expression of an eGFP reporter gene under the control of an IFN-stimulated response element (ISRE) containing MxA promoter. Particulars: 30 µM. It is filed as functional.
For experiment [6], the target named is T4, Tyrosyl-tRNA synthetase, putative (Trypanosoma cruzi (strain CL Brener)) (UniProt Q4DSP6).
T4 sequence (whole entry): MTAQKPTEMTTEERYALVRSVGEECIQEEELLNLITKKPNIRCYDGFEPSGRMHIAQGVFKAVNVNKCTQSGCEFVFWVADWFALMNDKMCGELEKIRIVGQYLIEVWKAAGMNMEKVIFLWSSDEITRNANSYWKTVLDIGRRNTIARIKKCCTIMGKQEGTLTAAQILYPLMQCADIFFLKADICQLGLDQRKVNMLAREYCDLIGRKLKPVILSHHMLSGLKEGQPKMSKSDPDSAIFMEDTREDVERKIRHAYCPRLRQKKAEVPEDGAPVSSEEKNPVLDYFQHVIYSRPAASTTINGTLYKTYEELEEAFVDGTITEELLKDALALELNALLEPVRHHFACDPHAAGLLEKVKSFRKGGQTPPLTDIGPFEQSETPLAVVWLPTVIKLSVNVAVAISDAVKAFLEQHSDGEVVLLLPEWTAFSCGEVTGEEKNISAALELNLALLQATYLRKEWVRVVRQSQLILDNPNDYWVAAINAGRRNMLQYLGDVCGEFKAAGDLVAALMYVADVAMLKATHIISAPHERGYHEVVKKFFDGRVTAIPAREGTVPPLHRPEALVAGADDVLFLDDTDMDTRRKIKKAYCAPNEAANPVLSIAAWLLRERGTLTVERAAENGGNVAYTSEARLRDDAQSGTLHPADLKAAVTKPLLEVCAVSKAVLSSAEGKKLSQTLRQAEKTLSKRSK
The experiment in a line: Trypanosoma cruzi tyrosyl tRNA synthetase (TcYRS) _High Tyrosine SOP. Further: in the data most compounds retested in dose-response had high values. The format is functional. Particulars: 30 µM.

Experiment [7] deals with T4, Tyrosyl-tRNA synthetase, putative (Trypanosoma cruzi (strain CL Brener)). The experiment in a line: Trypanosoma cruzi tyrosyl tRNA synthetase (TcYRS) SOP. It is filed as functional. As to conditions: 30 µM.
Experiment [8] addresses Chromo domain-containing protein 1 (Saccharomyces cerevisiae (strain ATCC 204508 / S288c) (Baker's yeast)) (UniProt P32657). The experiment in a line: ScCHD-1 Enzyme Inhibition Assay. Further: in the data most compounds retested in dose-response had high values. The format is functional. As to conditions: 30 µM.

Chain of Chromo domain-containing protein 1 (Saccharomyces cerevisiae (strain ATCC 204508 / S288c) (Baker's yeast)) (P32657 whole entry, the tested form may be a part): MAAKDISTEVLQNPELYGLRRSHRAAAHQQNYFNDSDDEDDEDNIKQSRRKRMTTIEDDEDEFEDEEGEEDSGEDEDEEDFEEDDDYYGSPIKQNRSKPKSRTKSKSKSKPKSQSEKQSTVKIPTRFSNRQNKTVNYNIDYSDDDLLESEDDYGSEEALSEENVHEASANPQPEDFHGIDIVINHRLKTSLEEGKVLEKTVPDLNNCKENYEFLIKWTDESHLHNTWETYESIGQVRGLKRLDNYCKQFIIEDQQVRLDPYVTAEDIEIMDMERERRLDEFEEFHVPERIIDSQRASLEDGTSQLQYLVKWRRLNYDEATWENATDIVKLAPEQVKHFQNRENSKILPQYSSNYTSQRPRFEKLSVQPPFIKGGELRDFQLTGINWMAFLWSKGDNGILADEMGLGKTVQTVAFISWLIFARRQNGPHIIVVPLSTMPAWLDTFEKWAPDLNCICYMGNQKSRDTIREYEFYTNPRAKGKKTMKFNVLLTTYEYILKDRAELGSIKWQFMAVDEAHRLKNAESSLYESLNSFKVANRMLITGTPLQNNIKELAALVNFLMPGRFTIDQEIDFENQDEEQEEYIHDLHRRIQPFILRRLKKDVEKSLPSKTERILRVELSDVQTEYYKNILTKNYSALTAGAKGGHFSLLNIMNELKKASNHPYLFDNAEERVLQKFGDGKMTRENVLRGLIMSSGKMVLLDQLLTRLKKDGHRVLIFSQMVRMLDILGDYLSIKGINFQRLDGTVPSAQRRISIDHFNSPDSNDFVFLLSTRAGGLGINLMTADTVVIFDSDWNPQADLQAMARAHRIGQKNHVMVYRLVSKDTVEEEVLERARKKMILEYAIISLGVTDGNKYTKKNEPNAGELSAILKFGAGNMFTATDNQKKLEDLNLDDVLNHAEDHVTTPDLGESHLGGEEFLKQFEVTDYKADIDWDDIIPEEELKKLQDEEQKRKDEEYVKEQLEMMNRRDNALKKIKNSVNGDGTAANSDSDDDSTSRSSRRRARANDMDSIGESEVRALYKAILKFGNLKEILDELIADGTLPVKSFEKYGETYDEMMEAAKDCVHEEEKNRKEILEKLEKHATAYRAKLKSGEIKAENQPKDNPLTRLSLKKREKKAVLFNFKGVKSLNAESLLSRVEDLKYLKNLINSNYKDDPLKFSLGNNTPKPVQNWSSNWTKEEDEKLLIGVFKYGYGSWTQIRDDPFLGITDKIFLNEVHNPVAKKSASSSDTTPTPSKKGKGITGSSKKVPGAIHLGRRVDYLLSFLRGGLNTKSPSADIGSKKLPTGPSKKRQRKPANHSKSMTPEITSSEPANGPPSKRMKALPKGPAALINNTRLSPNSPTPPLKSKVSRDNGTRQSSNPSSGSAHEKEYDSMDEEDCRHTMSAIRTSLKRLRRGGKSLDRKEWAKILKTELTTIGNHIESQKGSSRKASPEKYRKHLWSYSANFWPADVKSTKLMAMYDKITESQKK

In the case of `Cc1nc[nH]c1CN1CCN(C(=O)c2cccs2)[C@H]2CS(=O)(=O)C[C@H]21`, the Percent Effect in experiment [1] was -6.02%; in experiment [2] it was 2.7%; in [3] it was 2.06%; with Trypanosoma cruzi, -2.81%; in experiment [4] it was 3.85%; in experiment [5], 4.62%. In addition, the Percent Effect in the experiment listed under Homo sapiens is 5.03%; in experiment [6], 4.79%; in experiment [7], 14.6%; in [8], -2.09%.
Consider `COCCN1CC(C(=O)NCc2ccnc(-n3cccn3)c2)CC1=O` (stereo not given), for which the Percent Effect in [1] was -3.79%; in experiment [2], -5.13%; in [3] it was -5.84%; with Trypanosoma cruzi, -1.22%; in experiment [4], 3.28%; in [5], -1.79%. In addition, the Percent Effect is 23.2% in the experiment filed under Homo sapiens, -2.39% in experiment [6], -3.61% in experiment [7] and 6.47% in experiment [8].
With `CC(C)NC(=O)C1CN(C(=O)c2ccco2)CC12CCOCC2` (stereo not given), the Percent Effect in experiment [1] was -1.7%; in experiment [2], 9.09%; in experiment [3], -6.62%; in the experiment with Trypanosoma cruzi, 3.41%; in experiment [4], 3.24%; in [5] it was 10.2%. The Percent Effect in the experiment listed under Homo sapiens was -3.41%; in experiment [6], 8.95%; in experiment [7] it was 12.8%; in experiment [8], -4.15%.
On to `Cc1ccc(C(=O)N2C[C@@H](OCC3CCOCC3)[C@H]3OCCC[C@H]32)o1`, for which the Percent Effect in experiment [1] was -3.48%; in [2], 14.3%; in experiment [3] it was 0.662%; in the experiment on Trypanosoma cruzi, 4.58%; in [4], 10.9%; in experiment [5], 9.44%. For the same compound, the Percent Effect is 6.42% in the experiment filed under Homo sapiens, 4.74% in experiment [6], 15.4% in experiment [7] and 18.8% in experiment [8].
`Cc1cc(-c2nn(C)c(Cl)c2CN2CCOCC(O)C2)no1` (stereo not given): the Percent Effect is -4.83% in experiment [1]; 13.5% in experiment [2]; 10% in [3]; 4.37% in the experiment with Trypanosoma cruzi; 15.7% in experiment [4]; 13% in [5]. In addition, the Percent Effect in the experiment filed under Homo sapiens is 15.5%; in experiment [6], 2.66%; in [7], 17.1%; in experiment [8], -4.79%.
On to `CCO[C@@H]1CO[C@@]2(CCCN(S(=O)(=O)c3cccnc3)C2)C1`, for which the Percent Effect in [1] is -2.66%; in [2] it was 11.7%; in experiment [3], -9.59%; with Trypanosoma cruzi, -4.97%; in experiment [4], 3.64%; in [5], 18.3%. Moreover, the Percent Effect came out at 6.27% in the experiment listed under Homo sapiens, 5.79% in experiment [6], 5.13% in experiment [7] and 2.99% in experiment [8].
As to `COCC(=O)N1CCC2(CC1)CCN(Cc1ccccn1)C2=O`, the Percent Effect in experiment [1] is -4.26%; in experiment [2], -3.9%; in [3], -5.87%; in the experiment with Trypanosoma cruzi, -2.24%; in experiment [4], -3.64%; in [5], 1.5%. In addition, the Percent Effect is -7.24% in the experiment filed under Homo sapiens, -2.63% in experiment [6], -5.13% in experiment [7] and 0.829% in experiment [8].
